From PubChem BioAssay (NCI) come the findings set out here.

SMILES strings stand for the structures. Compounds without any hit were thinned out: in the full panel of roughly 83,000, 20% have a hit.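 Single-dose data. Exposure time 48 hours. Values below 10 considered active.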 Unmarked numbers belong to inactive results. The source made the active and inactive calls.

The experiment relates to CAKI-1 renal. Briefly: NCI-60 one-dose screen, 48 h (100 = growth as untreated, 0 = no growth, -100 = all killed). The following applies: 10 µM unless noted. The procedure:
Growth inhibition of the CAKI-1 human tumor cell line is measured as a screen for anti-cancer activity. Cells are grown in 96 well plates and exposed to the test compound for 48 hours. Compounds are tested at a single concentration, which is 10^-5 M for most compounds. The reported endpoint is percent growth (GI% or GIPRCNT), where numbers from 0 - 100% represent growth inhibition, and numbers from -100% - 0 represent cell death. For example, a value of 40 represents 60% growth inhibition. A value of 0 means no net growth occurred over the course of the experiment. A value of -40 indicates 40% of cells at the beginning of the experiment died by the end of the experiment. A value of -100 means all cells are dead at the end of the experiment.
NCI-60 Human Tumor Cell Lines Screen was performed using the standard one-dose NCI protocol, which is described in more detail at https://dtp.cancer.gov/discovery_development/nci-60/default.htm.
Compounds with GIPRCNT values below 10 were considered active. Activity score was based on GIPRCNT using the following formula: […]
Score is 0 for GIPRCNT values of 100 or above, 50 for GIPRCNT values of 0, and 100 for GIPRCNT values of -100.
For `O=C(O)c1nn(Cc2ccc(Cl)cc2)c2ccccc12`, the growth is 106%.

In the case of `O=C1NC(=O)C(O)(C2(O)C(=O)NC(=O)NC2=O)C(=O)N1`, the growth is 104%.

Consider `CCOC(=O)Nc1cc(Cl)c([N+](=O)[O-])c(NC(=O)OCC)n1`, for which the growth is -95.5% (active).

Consider `CC(C)(O)/C=C/C(=O)[C@](C)(O)[C@H]1[C@H](O)C[C@@]2(C)[C@@H]3CC=C4[C@@H](C=C(O)C(=O)C4(C)C)[C@]3(C)C(=O)C[C@]12C`, for which the growth is -57.2% (active).

Take `Cc1cc(NC(=O)CCc2ccc(N3C(N)=NC(N)=NC3(C)C)cc2)ccc1S(=O)(=O)F`: the growth is 34.2%.

For the molecule `O=C(N/N=C/c1ccc(N(CCCl)CCCl)cc1)c1cc(=O)[nH]c(=O)[nH]1`, the growth was 53.2%.

For the molecule `NS(=O)(=O)c1nc[nH]c1[N+](=O)[O-]`, the growth was 97.7%.

As to `CCC(CO)NC1CCCCC1` (stereo not given), the growth is 61.5%.

For `O1[As]2O[As]3O[As]1O[As](O2)O3`, the growth was -20.2% (active).

On to `CCC[CH2][Sn]([CH2]CCC)([CH2]CCC)[O]C(=O)CC`, for which the growth was -95.2% (active).

In the case of `Cc1cc([N+](=O)[O-])c(Cl)cc1NS(=O)(=O)c1ccccc1`, the growth was 63.7%.

Turning to `O=C(CF)N(O)c1ccc(/C=C/c2ccccc2)cc1`, the growth was 11.9%.

On to `CCC(CC)(c1ccccc1)C(OC(N)=O)c1ccccc1` (stereo not given), for which the growth was 60.7%.

On to `C[CH2][Pb]([CH2]C)([CH2]C)[O]C(=O)COC`, for which the growth was -10.3% (active).

For the molecule `CNC(=O)Oc1ccccc1`, the growth was 113%.

Consider `O=S(=O)(c1ccc(Cl)cc1)C(Cl)(Cl)Cl`, for which the growth was -6.81% (active).

For the molecule `ClCCN(CCCl)c1nc(Cl)c(C2CC(c3ccc(Cl)cc3)=NN2c2cc(Cl)cc(Cl)c2)s1` (stereo not given), the growth is 82.9%.

As for `O=CN1N=C(c2ccccc2)CC1c1sc(N(CCCl)CCCl)nc1Cl` (stereo not given), the growth is 79.6%.

Turning to `Oc1c(Br)cc(Br)cc1Br.[Cu+2]`, the growth was 104%.

On to `COc1ccc(C2=NN(c3ccccc3)C(c3sc(N(CCCl)CCCl)nc3Cl)C2)cc1` (stereo not given), for which the growth was 69.4%.

For the molecule `O=C(CC1(O)C(=O)Nc2ccc(F)cc21)c1ccc(C(=O)NCC2CCC3(CC2)OOC2(CCCCC2)OO3)cc1` (stereo not given), the growth is -15.9% (active).

Turning to `CCOc1cc(/C=N\Nc2nnc(C)n2N)c(C)cc1N(CCCl)CCCl`, the growth was 11.8%.

Regarding `CC1([N+](=O)[O-])COP(=O)(Nc2ccc(F)cc2)OC1` (stereo not given), the growth was 107%.

Regarding `CCCCNCCc1ccccn1`, the growth is 97%.

Take `O=C1NC(=O)C(=Cc2cn(Cc3ccccc3)c3ccccc23)C(=O)N1`: the growth was 62.4%.

For the molecule `Cc1cc(NC(=O)NCCOc2ccc(N3C(N)=NC(N)=NC3(C)C)cc2Cl)ccc1S(=O)(=O)F`, the growth was 95.1%.

`Nc1ccc(N)c2c1Oc1ccccc1O2`: the growth was 84.3%.

Consider `N#C[Se]CCN1C(=O)C2C(C1=O)[C@H]1C=C[C@@H]2S1` (stereo not given in full), for which the growth was -98.7% (active).

As to `COc1ccc2c(c1)NC1=C(C(=O)OC1)C2c1cc(OC)c(OC)c(OC)c1` (stereo not given), the growth was 25.4%.

For the molecule `CNC(=O)Oc1ccccc1-c1ccccc1`, the growth is 95.5%.

In the case of `COc1cc(CNCCc2ccc(Cl)cc2)cc(OC)c1O`, the growth is 58.4%.

As for `Cc1cc(N(CCCl)CCCl)ccc1C=Nc1ccc2ccccc2c1`, the growth is 1.75% (active).

As for `O=C(N/N=C/c1ccc([N+](=O)[O-])o1)c1cc([N+](=O)[O-])cc([N+](=O)[O-])c1O`, the growth was 88.5%.

Consider `C[CH2][Pb]([CH2]C)([CH2]C)[O]C(=O)COc1ccccc1`, for which the growth is -5.81% (active).

Regarding `CCOC(=O)/C=C(\C)Nc1ccc(N/C(C)=C/C(=O)OCC)c2c1Oc1ccccc1O2`, the growth is 95.5%.

Take `CC1COC(=O)C1` (stereo not given): the growth is 96.1%.

As for `CCC(C)[C@H]1O[C@]2(C=C[C@@H]1C)C[C@@H]1C[C@@H](C/C=C(\C)[C@@H](OC3C[C@H](OC)C(O[C@H]4C[C@H](OC)[C@@H](O)[C@H](C)O4)[C@H](C)O3)[C@@H](C)/C=C/C=C3\CO[C@@H]4[C@H](O)C(C)=C[C@@H](C(=O)O1)[C@]34O)O2` (stereo not given in full), the growth was 19.8%.

For the molecule `CC12CCC3C(CC=C4CC(O)CCC43C)C1C/C(=C\N1CCOCC1)C2=O` (stereo not given), the growth was 91%.

In the case of `CCN(CC)c1ccc(C=C2C(=O)NC(=S)NC2=O)cc1`, the growth is 91.8%.

`CC(=O)C1C(=O)N(C)C(=O)N(C)C1=O`: the growth is 102%.
